Some test systems named below: SR leukemia; RPMI-8226 leukemia; OVCAR-8 ovarian; OVCAR-5 ovarian; OVCAR-4 ovarian; SK-OV-3 ovarian; IGROV1 ovarian; OVCAR-3 ovarian; HS 578T breast; NCI/ADR-RES ovarian; T-47D breast; BT-549 breast; MDA-MB-435 melanoma; SW-620 colon; MCF7 breast; HCT-116 colon; HCC-2998 colon; KM12 colon.
Experiment in all cases: NCI-60 one-dose screen, 48 h (100 = growth as untreated, 0 = no growth, -100 = all killed)
Holding throughout (settings): 10 µM unless noted

Compounds without any hit were thinned out: in the full panel of roughly 83,000, 20% have a hit.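 Activity criterion: percent growth below 10, measured after cells in 96-well plates were exposed to a single compound concentration for 48 hours.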 A number with no mark means an inactive call. The source made the active and inactive calls.

The record followed here is PubChem BioAssay (NCI).

On to `NC(N)=Nc1ccc(Nc2cccc(Oc3ccc(Cl)c(C(F)(F)F)c3)c2)cn1`, for which the growth with SR leukemia is -49.9% (active); in the assay with RPMI-8226 leukemia, -40.8% (active); in the assay with OVCAR-8 ovarian it was 27.4%; in the assay on OVCAR-5 ovarian, 58.1%; with OVCAR-4 ovarian it was 39.8%; in the assay on SK-OV-3 ovarian, 56.3%. The growth with IGROV1 ovarian is 22.6%; with OVCAR-3 ovarian it was -55% (active); in the assay on HS 578T breast, 45.4%; in the assay on NCI/ADR-RES ovarian, 80.5%; in the assay with T-47D breast, 23.7%; in the assay with BT-549 breast, 76.2%. The growth with MDA-MB-435 melanoma was 18.3%; with SW-620 colon, -60.5% (active); in the assay with MCF7 breast, -11.2% (active); with HCT-116 colon, -72.9% (active); in the assay on HCC-2998 colon, -33.1% (active); in the assay on KM12 colon, -58.7% (active).
Turning to `CNC1CCc2c(sc(NC(=O)c3ccc(C(C)(C)C)cc3)c2C(N)=O)C1` (configuration not stated), the growth was 2.87% (active) with SR leukemia; -5.86% (active) with RPMI-8226 leukemia; 74.6% in the assay on OVCAR-8 ovarian; 67% in the assay with OVCAR-5 ovarian; 81.4% with OVCAR-4 ovarian; 90.6% in the assay with SK-OV-3 ovarian. Further, the growth in the assay with IGROV1 ovarian is 65.8%; in the assay on OVCAR-3 ovarian, 61.3%; in the assay with HS 578T breast it was 57.3%; with NCI/ADR-RES ovarian, 78.2%; in the assay on T-47D breast it was 53.6%; in the assay on BT-549 breast it was 74.7%. For the same molecule, the growth was 45.2% in the assay with MDA-MB-435 melanoma; -53.5% (active) in the assay on SW-620 colon; -34.2% (active) with MCF7 breast; 3.12% (active) in the assay with HCT-116 colon; 28.6% in the assay with HCC-2998 colon; 10% with KM12 colon.
In the case of `CCCCCc1ccc(S(=O)(=O)Nc2cc(-c3csc(NC(=O)CN4CCN(CCO)CC4)n3)ccc2OC)cc1`, the growth with SR leukemia is -13.2% (active); in the assay on RPMI-8226 leukemia, -16.9% (active); with OVCAR-8 ovarian it was 82.1%; with OVCAR-5 ovarian, 86.1%; with OVCAR-4 ovarian, 72.5%; with SK-OV-3 ovarian, 78%. Besides, the growth was 48.9% in the assay on IGROV1 ovarian; 13.3% in the assay on OVCAR-3 ovarian; 52.8% with HS 578T breast; 88.4% in the assay on NCI/ADR-RES ovarian; 26.8% in the assay on T-47D breast; 88.7% in the assay with BT-549 breast. In addition, the growth is -48.6% (active) with MDA-MB-435 melanoma; 1.64% (active) in the assay on SW-620 colon; 6.28% (active) in the assay with MCF7 breast; -13.2% (active) in the assay on HCT-116 colon; -23.4% (active) in the assay on HCC-2998 colon; 61.2% in the assay on KM12 colon.
For `O=C(O)c1ccc(-n2cc(CNc3cccc(Cl)c3)c(-c3ccc(F)cc3)n2)cc1`, the growth in the assay on SR leukemia was 130%; with RPMI-8226 leukemia it was 89.2%; in the assay with OVCAR-8 ovarian, 96.3%; in the assay with OVCAR-5 ovarian, 112%; in the assay on OVCAR-4 ovarian, 100%; in the assay with SK-OV-3 ovarian, 106%. Further, the growth with IGROV1 ovarian is 102%; in the assay on OVCAR-3 ovarian, 106%; in the assay with HS 578T breast, 106%; in the assay on NCI/ADR-RES ovarian, 97.9%; with T-47D breast, 92.1%; with BT-549 breast it was 108%. Further, the growth with MDA-MB-435 melanoma was 102%; with SW-620 colon, 110%; with MCF7 breast, 70%; with HCT-116 colon, 89.2%; in the assay on HCC-2998 colon, 105%; with KM12 colon, 94.2%.
In the case of `NS(=O)(=O)c1ccc(Nc2nc(N/N=C/c3ccccn3)nc(Nc3ccccc3)n2)cc1`, the growth with SR leukemia is 12.5%; in the assay with RPMI-8226 leukemia, 36.6%; in the assay on OVCAR-8 ovarian, 3.72% (active); in the assay on OVCAR-5 ovarian, 9.36% (active); with OVCAR-4 ovarian, -20.3% (active); with SK-OV-3 ovarian it was -31.4% (active). Further, the growth was -30.3% (active) in the assay on IGROV1 ovarian; -15.8% (active) with OVCAR-3 ovarian; -18.8% (active) in the assay with HS 578T breast; 49% in the assay on NCI/ADR-RES ovarian; -18.4% (active) in the assay with T-47D breast; -20.5% (active) in the assay with BT-549 breast. The growth is -84.9% (active) in the assay with MDA-MB-435 melanoma; -17.8% (active) in the assay with SW-620 colon; 1.45% (active) with MCF7 breast; -30% (active) in the assay on HCT-116 colon; -74.8% (active) with HCC-2998 colon; 4.15% (active) in the assay with KM12 colon.
Regarding `CC(C)(C)c1ccc(C(=O)Nc2sc3c(c2C(N)=O)CCC(O)C3)cc1` (configuration not stated), the growth in the assay with SR leukemia was 25.8%; in the assay on RPMI-8226 leukemia it was 16.3%; in the assay with OVCAR-8 ovarian, 43.4%; in the assay with OVCAR-5 ovarian it was 66.5%; with OVCAR-4 ovarian, 68.5%; in the assay on SK-OV-3 ovarian it was 70.1%. In addition, the growth with IGROV1 ovarian is 44.9%; in the assay with OVCAR-3 ovarian, 55.3%; in the assay with HS 578T breast, 82.9%; in the assay on NCI/ADR-RES ovarian it was 49.9%; in the assay on T-47D breast, 28.8%; in the assay with BT-549 breast, 58.5%. Further, the growth is 32.2% in the assay on MDA-MB-435 melanoma; 7.55% (active) in the assay on SW-620 colon; 5.17% (active) in the assay with MCF7 breast; 26.3% in the assay with HCT-116 colon; 37.4% in the assay on HCC-2998 colon; 11.7% in the assay with KM12 colon.
Take `COc1ccccc1-n1cc(C#N)c(N)c1C(=O)c1ccc(Cl)cc1`: the growth was 23.5% in the assay on SR leukemia; 88.3% in the assay on RPMI-8226 leukemia; 96.7% in the assay with OVCAR-8 ovarian; 109% with OVCAR-5 ovarian; 98.2% with OVCAR-4 ovarian; 101% in the assay on SK-OV-3 ovarian. Further, the growth with IGROV1 ovarian is 78%; with OVCAR-3 ovarian it was 63.7%; in the assay with HS 578T breast it was 74.6%; in the assay on NCI/ADR-RES ovarian, 41.1%; in the assay on T-47D breast, 88.3%; in the assay with BT-549 breast, 92.7%. Further, the growth was -16.7% (active) with MDA-MB-435 melanoma; 40.8% in the assay with SW-620 colon; 32.3% with MCF7 breast; 63.5% in the assay with HCT-116 colon; 68.2% with HCC-2998 colon; 58.2% with KM12 colon.
`O=c1[nH]c2ccccc2cc1CSc1ccccc1Nc1nccc(-c2ccc(Cl)cc2)n1`: the growth in the assay with SR leukemia was 99.2%; with RPMI-8226 leukemia, 94.5%; in the assay with OVCAR-8 ovarian, 96.9%; in the assay on OVCAR-5 ovarian, 110%; in the assay on OVCAR-4 ovarian it was 86.2%; in the assay on SK-OV-3 ovarian, 112%. Besides, the growth in the assay on IGROV1 ovarian is 89.6%; with OVCAR-3 ovarian it was 101%; with HS 578T breast, 88.6%; in the assay with NCI/ADR-RES ovarian it was 95.1%; with T-47D breast, 93.3%; in the assay on BT-549 breast it was 119%. For the same molecule, the growth was 99.9% in the assay on MDA-MB-435 melanoma; 101% with SW-620 colon; 81.1% with MCF7 breast; 100% in the assay with HCT-116 colon; 114% in the assay with HCC-2998 colon; 100% with KM12 colon.
`COc1cccc(O)c1/C=C(/C)c1ccc2c(OC)cccc2[o+]1`: the growth with SR leukemia was 87.6%; in the assay with RPMI-8226 leukemia, 109%; with OVCAR-8 ovarian it was 103%; in the assay on OVCAR-5 ovarian, 106%; in the assay with OVCAR-4 ovarian, 103%; with SK-OV-3 ovarian it was 106%. For the same molecule, the growth with IGROV1 ovarian is 97%; in the assay on OVCAR-3 ovarian, 116%; in the assay with HS 578T breast it was 110%; in the assay with NCI/ADR-RES ovarian it was 100%; with T-47D breast it was 106%; with BT-549 breast, 95.7%. For the same molecule, the growth with MDA-MB-435 melanoma was 86.7%; in the assay with SW-620 colon, 96.7%; in the assay with MCF7 breast, 93.8%; with HCT-116 colon, 101%; in the assay on HCC-2998 colon, 110%; in the assay with KM12 colon, 101%.
